Data from PubChem BioAssay AID952 (NMMLSC, 2007).
Hit rate of the full screen: of about 190,000 compounds, about 45 (0.02%) were called active. Cut-off read from the data, not from the text of the source: active = inhibition above about 40%. The list is a sample of the results.

These compounds were tested against Bcl-2-like protein 2 (Homo sapiens) (UniProt Q92843) (assay: inhibitors of Bim binding to Bcl-W, primary screen, biochemical, multiplexed, bead-based flow cytometry (AID 952;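 note: 0% = bound tracer without compound and 100% = peptide blocker; higher means less fluorescent Bim peptide bound to Bcl-W beads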)). Conditions: Bim peptide-Bcl-W binding, at 10 µM, active compounds read high.
Sequence of Bcl-2-like protein 2 (Homo sapiens) (Q92843 whole entry, looked up): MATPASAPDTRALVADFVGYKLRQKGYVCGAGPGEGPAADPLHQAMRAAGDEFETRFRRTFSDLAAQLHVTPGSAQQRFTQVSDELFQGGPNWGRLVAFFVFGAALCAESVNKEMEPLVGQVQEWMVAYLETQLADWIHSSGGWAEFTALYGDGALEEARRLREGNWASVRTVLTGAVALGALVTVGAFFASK

inhibition, inactive:
CC1(C)CC(=O)C=C(N2CCOCC2)C1 -2%
Cc1cc(OCCCC(=O)NCCN2C(=O)S/C(=C\c3cccnc3)C2=O)ccc1Cl -3%
O=C(N/N=C/c1ccc(OCc2ccccc2)cc1)c1ccc(O)cc1 0%
CC(C)C(O)C1CCN(Cc2nc(Cc3ccccc3Cl)no2)CC1 (configuration not stated) 1%
CSc1ccc(/C=C/C(=O)NC23CC4CC(CC(C4)C2)C3)cc1 -2%
CN1CCN(/N=C/c2ccc(-c3ccc([N+](=O)[O-])cc3)o2)CC1 3%
Cc1ccnc(NC(=O)CCCOc2ccccc2)c1 -1%
Cc1ccc(CCCOC(=O)C[N+]2(C)CCCC2)cc1 3%
COc1ccc(-c2csc3ncnc(Oc4ccc5c(C)cc(=O)oc5c4)c23)cc1 -9%
CCn1c(SCc2ccccc2)nc2c(c1=O)SCC2 -2%
CCOC(=O)C1=C(CN2CCCCCC2)NC(=O)NC1c1cccc([N+](=O)[O-])c1 (configuration not stated) -2%
FC(F)Oc1ccccc1NC(=S)Nc1cccc(Cl)c1Cl -3%
CCC(C)NC(=O)c1ccc(N2CCC3(CC2)OCCO3)c([N+](=O)[O-])c1 (configuration not stated) -1%
C=C(C)C1CC=C(C)/C(=N\NC(=O)CNc2ccccc2OC)C1 (configuration not stated) 0%
NCCCC[C@@H]1NC(=O)[C@H](CCC(=O)O)NC(=O)c2cc([N+](=O)[O-])cc(I)c2NCC[C@@H](C(N)=O)NC1=O 2%
Cc1nnc(SCC(=O)N2CCOCC2)[nH]c1=O -4%
OCCC1CN(Cc2ccc(Oc3ncccn3)cc2)CCN1CCc1ccccc1 (configuration not stated) -3%
Cc1[nH]c2ccccc2c1/C=N\NC(=O)Cn1nnc(-c2ccccc2)n1 -6%
CCOC(=O)C1=NOC(Cn2cc(C(C)=O)c(=O)[nH]c2=O)C1 (configuration not stated) -3%
CN(C)c1ccc(Nc2c3c4c(cccc4n(C)c2=O)C(=O)c2ccccc2-3)cc1 14%
C1CC1Cc1noc(CN2CCN(CC3CC3)CC2)n1 -3%
COC(=O)c1nn(-c2cccc(Cl)c2)ccc1=O 1%
O=C(CC1C(=O)NCCN1CC(c1ccccc1)c1ccccc1)NCCc1cn[nH]c1 (configuration not stated) -4%
O=C(CCN1C(=O)c2ccccc2C1=O)NCCCn1ccnc1 0%
Cc1cc(C)c2c(n1)sc1c(=O)n(-c3ccccc3)c(=O)[nH]c12 -3%
Cc1ccccc1NS(=O)(=O)CCCCC(Cl)(Cl)Cl 0%
COc1ccc(NS(=O)(=O)c2ccc(NC(=O)c3ccc(N(C)S(C)(=O)=O)cc3)cc2)cc1 -8%
